Source: PubChem BioAssay (NCI)
Compounds without any hit were thinned out: in the full panel of roughly 79,000, 15% have a hit. Calls of active or inactive are those of the source. Rule as the data show it: active = growth inhibition above about 70%; inactive = the rest.

Assays:
[1] = NCI Yeast Anticancer Drug Screen. Data for the wt1 strain (AID 149);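 also: 0% = growth of vehicle-treated wt1 cultures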; details: S. cerevisiae wt1 strain (SPY 50644) growth inhibition, active compounds read high
Summary of the method: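 Vehicle-normalised growth inhibition; strain wt1; compound exposure.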

[2] = NCI Yeast Anticancer Drug Screen. Data for the rad50EPP+ strain (AID 151);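 also: 0% = growth of vehicle-treated control cultures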; details: S. cerevisiae rad50 mutant strain, active compounds read high
Summary of the method: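 Vehicle-normalised growth inhibition; rad50EPP+ yeast strain, altered in DNA damage repair, compound-treated.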

[3] = NCI Yeast Anticancer Drug Screen. Data for the mgt1 strain (AID 153); details: S. cerevisiae mgt1 mutant growth inhibition, active compounds read high
Summary of the method: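 Vehicle-normalized growth inhibition is determined in mgt1 yeast, a strain selected for a defined alteration in DNA repair or cell cycle control.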

[4] = NCI Yeast Anticancer Drug Screen. Data for the rad50 strain (AID 155);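 also: 0% = growth of vehicle-only cultures of the same strain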; details: S. cerevisiae rad50 strain growth inhibition, active compounds read high
Summary of the method: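 A DNA repair-deficient yeast mutant serves as the test organism; compound-induced growth inhibition is calculated against vehicle-treated cells.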

[5] = NCI Yeast Anticancer Drug Screen. Data for the mec2-1 strain (AID 157); details: S. cerevisiae mec2-1 strain, active compounds read high
Summary of the method: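 Mutant yeast (mec2-1) grown with compound; growth inhibition relative to vehicle control reported.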

[6] = NCI Yeast Anticancer Drug Screen. Data for the rad14 strain (AID 159);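 also: 0% = growth of vehicle-treated control cultures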; details: S. cerevisiae rad14 strain growth inhibition, active compounds read high
Summary of the method: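 Vehicle-treated cultures served as the baseline for growth inhibition of a DNA repair-mutant yeast strain exposed to each compound.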

[7] = NCI Yeast Anticancer Drug Screen. Data for the sgs1 mgt1 strain (AID 161);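 also: 0% = growth of cultures given vehicle only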; details: S. cerevisiae sgs1 mgt1 strain, active compounds read high
Summary of the method: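 Percent growth inhibition was derived by comparing compound-exposed mutant yeast with vehicle-exposed cultures. The strain carries alterations in DNA damage repair.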

[8] = NCI Yeast Anticancer Drug Screen. Data for the CLN2oe strain (AID 163);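 also: 0% = growth of vehicle-only control cultures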; details: S. cerevisiae CLN2oe strain, active compounds read high
Summary of the method: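 Compounds are applied to yeast harbouring a defined cell-cycle control change; reduced growth compared with vehicle-treated controls gives the value.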

[9] = NCI Yeast Anticancer Drug Screen. Data for the cln2 rad14 strain (AID 165);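 also: 0% = growth equal to vehicle treated cultures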; details: S. cerevisiae cln2 rad14 strain, active compounds read high
Summary of the method: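 Readout is yeast growth inhibition versus vehicle-treated controls, using a strain with cln2 and rad14 alterations exposed to compound.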

[10] = NCI Yeast Anticancer Drug Screen. Data for the bub3 strain (AID 167); details: S. cerevisiae bub3 mutant strain, active compounds read high
Summary of the method: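 Inhibition values come from growth of compound-treated mutant yeast normalised to vehicle-treated controls.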

[11] = NCI Yeast Anticancer Drug Screen. Data for the wt2 strain (AID 169);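 also: 0% = growth of vehicle-treated yeast cultures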; details: S. cerevisiae wt2 strain growth inhibition, active compounds read high
Summary of the method: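 Against vehicle-treated controls, the growth of yeast exposed to each compound was compared, and the inhibition was recorded.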

[12] = NCI Yeast Anticancer Drug Screen. Data for the mlh1 strain (AID 171);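 also: 0% = growth of vehicle-treated control cultures of the same strain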; details: S. cerevisiae mlh1 strain growth inhibition, active compounds read high
Summary of the method: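 Measured: yeast growth. Reference: vehicle-treated controls. Organism: strain with a defined alteration affecting DNA damage repair or cell cycle control, treated with compound.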

[13] = NCI Yeast Anticancer Drug Screen. Data for the sgs1 strain (AID 173);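 also: 0% = growth of vehicle-only control cultures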; details: S. cerevisiae sgs1 mutant, active compounds read high
Summary of the method: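 Each compound was added to cultures of the altered yeast strain. Growth was recorded, and inhibition was derived by comparison with vehicle controls.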

[14] = NCI Yeast Anticancer Drug Screen. Data for the mlh1 rad18 strain (AID 175); details: S. cerevisiae mlh1 rad18 strain growth inhibition, active compounds read high
Summary of the method: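 Genetically defined yeast (DNA repair-deficient) exposed to compounds; growth inhibition determined relative to vehicle.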

[15] = NCI Yeast Anticancer Drug Screen. Data for the rad18 strain (AID 177); details: S. cerevisiae rad18 mutant growth inhibition, active compounds read high
Summary of the method: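 Vehicle-treated cultures served as the baseline for scoring compound-induced growth inhibition in DNA-repair-mutant yeast.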

[16] = at 5.0 µM (retest, dose inferred, filed as 0.5)
[17] = at 50.0 µM (retest, dose inferred, filed as 5.0)

Measured: growth inhibition

COc1ccc2c(Cc3c4ccccc4cc4ccccc34)cncc2c1O
active: [1]; at 100.0 µM 93% | [2]; at 100.0 µM 80% | [3]; at 100.0 µM 93% | [4]; [17] 98% | [4]; at 50.0 µM 93.9% | [4]; at 100.0 µM 90% | [5]; [17] 97% | [5]; at 50.0 µM 91.5% | [5]; at 100.0 µM 86% | [6]; at 33.0 µM 95% | [6]; at 100.0 µM 93% | [7]; [17] 95% | [7]; at 50.0 µM 92.8% | [9]; [17] 96% | [9]; at 50.0 µM 80.2% | [10]; [17] 97% | [10]; at 50.0 µM 87.7% | [10]; at 100.0 µM 85% | [11]; at 33.0 µM 91% | [11]; at 100.0 µM 93% | [12]; at 100.0 µM 91% | [13]; at 33.0 µM 89% | [13]; at 100.0 µM 91% | [14]; [16] 80% | [14]; [17] 97% | [14]; at 50.0 µM 95.6% | [15]; at 33.0 µM 86% | [15]; at 100.0 µM 88%
inactive: [1]; at 1.2 µM 2% | [1]; at 3.7 µM 4% | [1]; at 11.0 µM 12% | [1]; at 33.0 µM 56% | [2]; at 1.2 µM 4% | [2]; at 3.7 µM 18% | [2]; at 11.0 µM 41% | [2]; at 33.0 µM 68% | [3]; at 1.2 µM 3% | [3]; at 3.7 µM 6% | [3]; at 11.0 µM 11% | [3]; at 33.0 µM 42% | [4]; at 1.2 µM 4% | [4]; at 3.7 µM 6% | [4]; [16] 51% | [4]; at 11.0 µM 26% | [4]; at 33.0 µM 68% | [5]; at 1.2 µM 4% | [5]; at 3.7 µM 7% | [5]; [16] 19% | [5]; at 11.0 µM 12% | [5]; at 33.0 µM 33% | [6]; at 1.2 µM 6% | [6]; at 3.7 µM 7% | [6]; at 11.0 µM 27% | [7]; [16] 30% | [8]; at 1.2 µM 5% | [8]; at 3.7 µM 7% | [8]; at 11.0 µM 9% | [8]; at 33.0 µM 18% | [8]; at 100.0 µM 68% | [9]; [16] -2% | [10]; at 1.2 µM 5% | [10]; at 3.7 µM 8% | [10]; [16] 8% | [10]; at 11.0 µM 19% | [10]; at 33.0 µM 45% | [11]; at 1.2 µM 1% | [11]; at 3.7 µM 4% | [11]; at 11.0 µM 18% | [12]; at 1.2 µM 4% | [12]; at 3.7 µM 7% | [12]; at 11.0 µM 15% | [12]; at 33.0 µM 60% | [13]; at 1.2 µM 2% | [13]; at 3.7 µM 8% | [13]; at 11.0 µM 36% | [15]; at 1.2 µM 9% | [15]; at 3.7 µM 4% | [15]; at 11.0 µM 25%

N=C(N)c1ccc(N=Nc2c(O)ccc3c2[nH]c2ccccc23)cc1
inactive: [1]; at 1.2 µM -2% | [1]; at 3.7 µM -1% | [1]; at 11.0 µM 69% | [2]; at 1.2 µM 8% | [2]; at 3.7 µM 36% | [2]; at 11.0 µM 57% | [3]; at 1.2 µM -2% | [3]; at 3.7 µM 2% | [3]; at 11.0 µM 64% | [4]; at 1.2 µM -2% | [4]; at 3.7 µM 11% | [4]; [16] 57% | [5]; at 1.2 µM -3% | [5]; at 3.7 µM -1% | [5]; [16] 15% | [5]; at 11.0 µM 68% | [6]; at 1.2 µM -1% | [6]; at 3.7 µM 3% | [7]; [16] 17% | [8]; at 1.2 µM -3% | [8]; at 3.7 µM 5% | [8]; at 11.0 µM 41% | [9]; [16] -24% | [10]; at 1.2 µM -4% | [10]; at 3.7 µM -3% | [10]; [16] 19% | [11]; at 1.2 µM -3% | [11]; at 3.7 µM 5% | [12]; at 1.2 µM 1% | [12]; at 3.7 µM 2% | [13]; at 1.2 µM 0% | [13]; at 3.7 µM 21% | [14]; [16] 24% | [15]; at 1.2 µM -10% | [15]; at 3.7 µM 11%
active: [1]; at 33.0 µM 95% | [1]; at 100.0 µM 97% | [2]; at 33.0 µM 87% | [2]; at 100.0 µM 95% | [3]; at 33.0 µM 95% | [3]; at 100.0 µM 95% | [4]; at 11.0 µM 91% | [4]; at 33.0 µM 95% | [4]; [17] 98% | [4]; at 50.0 µM 97.8% | [4]; at 100.0 µM 95% | [5]; at 33.0 µM 95% | [5]; [17] 96% | [5]; at 50.0 µM 98.2% | [5]; at 100.0 µM 97% | [6]; at 11.0 µM 90% | [6]; at 33.0 µM 96% | [6]; at 100.0 µM 97% | [7]; [17] 97% | [7]; at 50.0 µM 96.8% | [8]; at 33.0 µM 93% | [8]; at 100.0 µM 94% | [9]; [17] 95% | [9]; at 50.0 µM 95.9% | [10]; at 11.0 µM 79% | [10]; at 33.0 µM 95% | [10]; [17] 97% | [10]; at 50.0 µM 98.2% | [10]; at 100.0 µM 93% | [11]; at 11.0 µM 84% | [11]; at 33.0 µM 95% | [11]; at 100.0 µM 97% | [12]; at 11.0 µM 71% | [12]; at 33.0 µM 92% | [12]; at 100.0 µM 96% | [13]; at 11.0 µM 92% | [13]; at 33.0 µM 96% | [13]; at 100.0 µM 96% | [14]; [17] 98% | [14]; at 50.0 µM 98.3% | [15]; at 11.0 µM 93% | [15]; at 33.0 µM 96% | [15]; at 100.0 µM 95%
